This is an account of results in PubChem BioAssay (NCATS).

Values joined by “and” are separate entries in the source; they are usually repeats but may differ in a detail not shown here. Equal values may be shown once. Inconclusive results are not listed. Where a structure was tested more than once in an assay, its records may differ in their call. Active and inactive are the calls of the source. Unless noted, calls come from the whole dose curve; as a rule, active = well fitted curve in either direction with a large enough effect (not every such curve was filed as active); inconclusive = small, poorly fitted or top-dose-only effect, or another doubt; inactive = flat fitted curve, though single readings scatter.

Assay [1] has as its target Lysosomal acid glucosylceramidase (Homo sapiens) (UniProt P04062). The assay can be described thus: Glucocerebrosidase-p2 (AID 348; in the data active = potency below about 10 µM; note: potency is the fitted concentration of half-maximal effect). Conditions: purified GBA, blue fluorogenic substrate, 40 min. The method, boiled down: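 Normal human glucocerebrosidase (0.2 nM) with blue fluorogenic substrate (80 uM final) in citrate/phosphate pH 5.9 with 10mM sodium taurocholate, 0.01% tween-20; 40 min RT, NaOH/glycine stop; fluorescence Ex 365/Em 440; AC50 from a titration from 0.6 nM upwards.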

A short description of assay [2]: AP1 Signaling Pathway (AID 357).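 Note: ME-180 reporter cells stimulated with EGF at its EC50 level; % is set by controls: 0 for no effect and ±100 for the full control effect.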 To be noted: ME-180 AP-1-bla reporter, EGF-induced, beta-lactamase ratio, 5 h. The method, boiled down:
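AP-1-bla ME-180 cells, Opti-MEM + 0.5% dialyzed FBS, plated overnight 37 °C. Cpd titration + EC50 EGF, 5 h 37 °C. CCF4 2.5 h RT; ex 405, em 460/530 ratio → %activity, AC50.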

The target in assay [3] is Cytochrome P450 1A2 (Homo sapiens) (UniProt P05177). Description: p450-cyp1a2 (AID 410; calls by dose curve; note: potency is the fitted concentration of half-maximal effect;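 for activity change, negative = inhibition: -100% = full effect of reference inhibitor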). Conditions: recombinant CYP1A2, luciferin-ME demethylation, luminescence; series mostly up to 57 µM. The method, boiled down:
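Read-out is luminescence from luciferin produced by CYP1A2 demethylation of Luciferin-ME (100uM, at Km). Detection reagent stopped the 60 min NADPH-dependent reaction; signals were normalized to 57 uM furafylline.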

Assay [4] in a line: NFAT Signaling Pathway (AID 444).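 Note: carbachol stimulus at about its EC50 of 1 µM final; % is set by controls: 0 for no effect and ±100 for the full control effect.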 To be noted: Jurkat NFAT-bla M1, carbachol, beta-lactamase ratio, 5 h. The essentials: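 Jurkat cells carrying an NFAT-driven β-lactamase reporter and co-transfected muscarinic M1 receptor were treated with compound plus carbachol (1 uM final, an EC50 level) for 5 h at 37 °C. CCF4 loading followed for 1 h at RT; 460/530 nm ratio gave %activity.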

Assay [5] can be described thus: Stat Signaling Pathway (AID 446).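 Note: ME-180 cervical cancer cells given 40 pM IL-6 alongside compound; SIE-controlled beta-lactamase reporter measured as 460/530 nm FRET emission ratio; % is set by controls: 0 for no effect and ±100 for the full control effect.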 To be noted: ME-180 (cervical carcinoma) SIE beta-lactamase reporter, IL-6 stimulated, 5 h. The method, boiled down:
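Overnight-plated ME-180 cells bearing a STAT Inducible Element beta-lactamase reporter; 5 h co-exposure to compound and 40 pM IL-6; values normalized to 300 pM IL-6 and 125 nM JAK inhibitor controls.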

The target of assay [6] is Glucocorticoid receptor (Homo sapiens) (UniProt P04150). The assay can be described thus: GR-GFP Redistribution (AID 450;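 active = compounds whose dose series gives a full or clear partial fitted curve of increased nuclear translocation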; note: potency is the fitted concentration of half-maximal effect). Conditions: U2OS GR-GFP nuclear translocation, laser cytometry, 2 h.
Glucocorticoid receptor (Homo sapiens), sequence (P04150 whole entry, looked up, the tested form may be a part): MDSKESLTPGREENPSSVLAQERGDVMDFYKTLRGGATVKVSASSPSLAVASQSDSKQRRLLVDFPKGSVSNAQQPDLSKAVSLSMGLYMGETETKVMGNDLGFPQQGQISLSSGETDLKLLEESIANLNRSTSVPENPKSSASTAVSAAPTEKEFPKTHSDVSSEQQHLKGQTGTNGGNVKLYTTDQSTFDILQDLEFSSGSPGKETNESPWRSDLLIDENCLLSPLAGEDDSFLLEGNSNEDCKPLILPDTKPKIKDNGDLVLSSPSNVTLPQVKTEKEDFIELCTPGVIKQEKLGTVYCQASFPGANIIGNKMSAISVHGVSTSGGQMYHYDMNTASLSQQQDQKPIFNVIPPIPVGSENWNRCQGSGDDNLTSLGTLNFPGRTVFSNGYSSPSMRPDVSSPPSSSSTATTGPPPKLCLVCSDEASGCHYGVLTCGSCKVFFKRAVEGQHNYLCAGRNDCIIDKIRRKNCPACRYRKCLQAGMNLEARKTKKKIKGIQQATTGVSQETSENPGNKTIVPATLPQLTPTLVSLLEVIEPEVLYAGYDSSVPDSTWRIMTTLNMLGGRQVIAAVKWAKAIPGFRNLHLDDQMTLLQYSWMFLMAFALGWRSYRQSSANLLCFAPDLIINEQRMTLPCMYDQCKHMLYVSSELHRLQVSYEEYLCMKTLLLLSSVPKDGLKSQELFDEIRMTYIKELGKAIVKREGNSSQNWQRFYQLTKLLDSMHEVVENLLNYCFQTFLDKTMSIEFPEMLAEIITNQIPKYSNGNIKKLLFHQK
Assay [7] shares this target. Description: GR-EFC Redistribution (AID 451; calls by dose curve; note: potency is the fitted concentration of half-maximal effect). Conditions: CHO-K1 GR-EFC translocation, beta-gal luminescence, 2 h. The essentials: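 CHO-K1 cells stably expressing nuclear-localized β-gal enzyme acceptor and GR fused C-terminally to the enzyme donor fragment; ligand-driven nuclear translocation restores β-gal by complementation. Compounds titrated up to 46 uM final, 2 h at 37 °C; luminescence read.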

Assay [8] concerns the target Mitogen-activated protein kinase 10 (Mus musculus) (UniProt Q61831). Description: JNK3 AlphaScreen Assay (AID 530).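 Note: kinase came from lysate of stimulated human HepG2 cells; % is set by controls: 0 for no effect and ±100 for the full control effect.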 To be noted: JNK3 lysate, c-Jun phosphorylation; series mostly up to 57.1 µM. The method, boiled down: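 Biotinylated GST-cJun(1-79) served as substrate for JNK3 in HepG2 lysates stimulated with IL-1beta and TNF-alpha. ATP was 10 uM final, pH 7.6. Ser73 phosphorylation was quantified by AlphaScreen (680 nm excitation).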
A general note: In Alpha technology, singlet oxygen from a donor bead excites a nearby acceptor bead.

Assay [9] addresses 3',5'-cyclic-AMP phosphodiesterase 4B (Homo sapiens) (UniProt Q07343). Description: qHTS Assay for Inhibitors of PDE-IV (AID 607; active = well fitted activation curve with a large enough effect in the main read-out, with a control signal flat, not every such curve was filed as active; note: % of control where 0% means no effect). Conditions: HEK293 ACTOne CNG channel cells, membrane potential fluorescence; series mostly up to 22.9 µM. The essentials:
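Live HEK293 cells with a modified cyclic nucleotide-gated (CNG) channel report intracellular cAMP via membrane-potential dye fluorescence (ex 535/em 590 nm). Endogenous PDE-IV was targeted. Compounds were tested at up to 22.9 uM final; RO 20-1724 100 uM served as control.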
In general terms: qHTS replaces the single test concentration by a dilution series.

Assay [10] is described as follows: Cell Viability - Jurkat (AID 426;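 active = dose-dependent loss of cell ATP signal giving a full or clear fitted curve, ranked by lower potency value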; note: potency is the fitted concentration of half-maximal effect). Conditions: qHTS. The method, boiled down:
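Cytotoxicity was scored as loss of cellular ATP, measured by luciferase-based luminescence, in Jurkat clone E6-1 cells after 40 h compound treatment; tamoxifen and doxorubicin served as positive controls.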

A short description of assay [11]: Cell Viability - Hek293 (AID 427;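 active = compounds whose dose-response curve shows a full or clear partial loss of cell viability, called from curve shape rather than a numeric limit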;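 note: potency is the fitted concentration of half-maximal effect; cells exposed to compound for 40 hours at 37 °C before reading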). To be noted: qHTS. The essentials: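 AC50 values derive from Hill-modelled concentration-response of ATP-based luminescence, normalized between DMSO-only and 100 uM tamoxifen controls. Cells were exposed in complete culture medium for 40 hr at 37 °C before detection.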
Assay [12] is described as follows: Cell Viability - MRC5 (AID 434; calls by dose curve;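 note: potency is the fitted concentration of half-maximal effect; potency reflects cytotoxicity seen as loss of intracellular ATP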). Conditions: MRC5 lung fibroblast viability, qHTS. The essentials:
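Decrease in intracellular ATP, quantified by luciferase light output, reflects compound toxicity toward MRC5 cells exposed for 40 hr in complete culture medium. Concentration-response curves, scaled between DMSO and 100 uM tamoxifen, gave AC50 values.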

A short description of assay [13]: Cell Viability - SK-N-SH (AID 435; calls by dose curve;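 note: potency is the fitted concentration of half-maximal effect; compound exposure lasted 40 h at 37 °C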). Conditions: SK-N-SH neuroblastoma cell viability qHTS. The method, boiled down: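 SK-N-SH human neuroblastoma cells (1500/well) were exposed to compounds in complete medium for 40 h at 37 °C, and intracellular ATP was then measured by CellTiter-Glo luminescence. AC50 was taken from Hill fits, normalized to DMSO and 100 uM tamoxifen.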

The nature of assay [14]: Cell Viability - H-4-II-E (AID 543; active = well fitted curve in the direction sought with a large enough effect; an effect the other way counts as inactive or inconclusive; note: potency is the fitted concentration of half-maximal effect; nearly all actives have a fitted effect of over 35% in size). Conditions: H-4-II-E rat hepatoma viability; series mostly up to 92.2 µM. The essentials:
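AC50 from Hill-modelled qHTS concentration-response curves. H-4-II-E rat hepatoma cells in complete medium, 40 hr exposure at 37 °C, viability by CellTiter-Glo ATP luminescence.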

A short description of assay [15]: Cellular Toxicity (caspase-3) HepG2 (AID 654; active = well fitted curve in the direction sought with a large enough effect; an effect the other way counts as inactive or inconclusive;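 note: cells exposed to compound for 16 hours before reading; 0% = DMSO alone and 100% = caspase signal from 100 µM tamoxifen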). To be noted: HepG2 caspase-3 activation, luminescence; series mostly up to 92.2 µM. The essentials:
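Concentration-response AC50 values reflect caspase-3/7 induction in HepG2 cells after 16 hours of compound exposure, quantified by luminescence from liberated aminoluciferin and referenced to 100 uM tamoxifen as full stimulation.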

[16] abbreviates: at 38 µM (top of the series) unless noted.

3',5'-cyclic-AMP phosphodiesterase 4B (Homo sapiens), sequence (Q07343 whole entry, looked up): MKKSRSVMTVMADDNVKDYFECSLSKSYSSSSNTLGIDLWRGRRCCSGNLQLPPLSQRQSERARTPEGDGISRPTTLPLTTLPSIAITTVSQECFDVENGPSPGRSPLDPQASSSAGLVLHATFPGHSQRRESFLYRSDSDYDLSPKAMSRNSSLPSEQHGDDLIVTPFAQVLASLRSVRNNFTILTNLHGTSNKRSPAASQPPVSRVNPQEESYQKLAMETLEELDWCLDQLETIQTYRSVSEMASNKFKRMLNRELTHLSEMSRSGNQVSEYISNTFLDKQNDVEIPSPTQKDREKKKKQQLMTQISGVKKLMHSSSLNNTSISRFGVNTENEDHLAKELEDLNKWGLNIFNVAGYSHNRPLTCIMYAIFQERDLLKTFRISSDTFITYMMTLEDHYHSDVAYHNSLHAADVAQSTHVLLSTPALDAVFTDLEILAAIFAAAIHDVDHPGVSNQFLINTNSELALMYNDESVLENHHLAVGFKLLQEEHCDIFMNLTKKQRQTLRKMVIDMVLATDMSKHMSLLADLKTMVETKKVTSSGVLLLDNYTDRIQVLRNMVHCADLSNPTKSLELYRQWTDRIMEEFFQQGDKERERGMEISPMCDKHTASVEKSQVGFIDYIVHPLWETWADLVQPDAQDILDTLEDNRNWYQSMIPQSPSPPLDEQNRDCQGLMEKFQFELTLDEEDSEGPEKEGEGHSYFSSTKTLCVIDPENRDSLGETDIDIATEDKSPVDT
Cytochrome P450 1A2 (Homo sapiens), sequence (P05177 whole entry, looked up): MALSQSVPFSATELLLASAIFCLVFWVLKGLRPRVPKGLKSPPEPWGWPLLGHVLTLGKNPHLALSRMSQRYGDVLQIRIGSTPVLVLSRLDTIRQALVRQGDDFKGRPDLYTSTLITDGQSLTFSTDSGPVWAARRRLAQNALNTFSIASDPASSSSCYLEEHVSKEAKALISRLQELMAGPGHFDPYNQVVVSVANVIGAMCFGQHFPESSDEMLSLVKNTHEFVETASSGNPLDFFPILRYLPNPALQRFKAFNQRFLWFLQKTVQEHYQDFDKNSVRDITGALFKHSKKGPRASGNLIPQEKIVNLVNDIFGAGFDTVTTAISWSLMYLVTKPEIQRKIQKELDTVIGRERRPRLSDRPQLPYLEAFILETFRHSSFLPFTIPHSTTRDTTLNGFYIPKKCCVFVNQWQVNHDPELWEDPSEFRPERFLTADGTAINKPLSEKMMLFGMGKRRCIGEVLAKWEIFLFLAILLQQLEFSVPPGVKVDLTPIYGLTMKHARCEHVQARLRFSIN
Lysosomal acid glucosylceramidase (Homo sapiens), sequence (P04062 whole entry, looked up): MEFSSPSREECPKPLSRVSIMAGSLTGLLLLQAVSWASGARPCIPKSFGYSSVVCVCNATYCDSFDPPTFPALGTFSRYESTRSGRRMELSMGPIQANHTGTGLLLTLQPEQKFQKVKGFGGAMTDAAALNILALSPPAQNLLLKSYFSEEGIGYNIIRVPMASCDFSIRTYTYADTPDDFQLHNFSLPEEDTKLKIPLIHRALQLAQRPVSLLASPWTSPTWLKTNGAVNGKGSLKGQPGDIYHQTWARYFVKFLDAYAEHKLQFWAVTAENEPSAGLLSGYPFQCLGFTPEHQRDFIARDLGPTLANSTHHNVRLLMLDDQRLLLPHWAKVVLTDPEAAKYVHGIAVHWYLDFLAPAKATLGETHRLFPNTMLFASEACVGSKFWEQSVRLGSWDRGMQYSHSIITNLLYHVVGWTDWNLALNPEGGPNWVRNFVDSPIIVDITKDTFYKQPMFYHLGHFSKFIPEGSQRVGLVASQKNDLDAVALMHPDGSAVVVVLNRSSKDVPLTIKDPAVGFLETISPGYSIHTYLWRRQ

In the case of `O=C(O)CC[C@@H](C(=O)O)N1C(=O)c2ccccc2C1=O`, the Potency is > 11.4 µM (inactive) in assay [1]; > 46 µM (inactive) in assay [6]; > 46 µM (inactive) and > 9.22 µM (inactive) in assay [7]. In addition, the activity change, negative = inhibition in assay [2] (at 7.69 µM (top of the series)) is -7.49% (inactive); in [2] (at 38 µM (top of the series)) it was 3.98% (inactive); in assay [4] (at 7.69 µM (top of the series)), 15.2% (inactive); in assay [4] (at 38 µM (top of the series)), -1.84% (inactive). Besides, the Potency result in [3] and in assay [8] was “inactive” each time. Moreover, the activity, negative = inhibition in assay [5] (at 7.69 µM (top of the series)) was 3.89% (inactive); in assay [5] (at 38 µM (top of the series)), 0.0495% (inactive). Moreover, the call in assay [9] was inactive.

Turning to `c1ccc(-c2ccccn2)nc1`, the activity change, negative = inhibition in assay [2] (at 38 µM (top of the series)) is 11.7% (inactive); in assay [4] (setting [16]), -2.98% (inactive). Besides, the Potency in assay [3] is 25.1 µM (active); in assay [7], > 46 µM (inactive). For the same compound, in assay [5] (at 38 µM (top of the series)), the activity, negative = inhibition is 6.11% (inactive). Besides, in assay [8], the Potency entry is “inactive”. For the same compound, the compound was classed as inactive in [9].

`CC(C)Cc1ccc([C@H](C)C(=O)O)cc1`: the activity change, negative = inhibition in assay [2] (at 17.2 µM (top of the series)) was -1.53% (inactive); in assay [2] (at 38 µM (top of the series)), -1.91% (inactive) and 13.2% (inactive); in assay [4] (at 17.2 µM (top of the series)), -2.57% (inactive); in assay [4] (at 38 µM (top of the series)) it was -3.84% (inactive) and 2.4% (inactive). Also, the Potency result in assay [3] and in assay [8] was “inactive” in each case. Further, the activity, negative = inhibition in [5] (at 17.2 µM (top of the series)) is -0.514% (inactive); in [5] (at 38 µM (top of the series)) it was -0.822% (inactive) and 26.9% (inactive). Also, the Potency was > 46 µM (inactive) and > 20.6 µM (inactive) in assay [6]; > 46 µM (inactive) and > 20.6 µM (inactive) in assay [7]. In assay [9], the compound was classed as inactive.

With `N[C@H](CCCP(=O)(O)O)C(=O)O`, the results for the activity change, negative = inhibition in assay [2] (at 38 µM (top of the series)) and in [4] (setting [16]) were -8.4% (inactive) and -6.29% (inactive), respectively. Besides, the Potency entry in [3] was “inactive and 31.6 µM (active) and 25.1 µM (active)”; in [7], > 46 µM (inactive). Moreover, the activity, negative = inhibition in assay [5] (at 38 µM (top of the series)) was 14.7% (inactive). Moreover, the Potency entry in [8] is “inactive”. Besides, the compound was called inactive in [9].

In the case of `Clc1ccc(N2CCN(Cc3c[nH]c4ncccc34)CC2)cc1`, the activity change, negative = inhibition in assay [2] (at 38 µM (top of the series)) was -4.78% (inactive); in assay [4] (setting [16]), -18.8% (inactive). Besides, the Potency result in assay [3] was “inactive and 15.8 µM (active)”; in [7] it was > 46 µM (inactive). For the same compound, the activity, negative = inhibition in assay [5] (at 38 µM (top of the series)) was -44.5% (inactive). Besides, the call in assay [9] was inactive.

As for `O=c1[nH]c2ccccc2n1CCCN1CCN(C(c2ccccc2)c2ccccc2)CC1`, the activity change, negative = inhibition in [2] (at 17.2 µM (top of the series)) was -6.95% (inactive); in assay [2] (at 38 µM (top of the series)), -17.6% (inactive). For the same compound, the Potency in assay [3] is 25.1 µM (active); in assay [6], > 46 µM (inactive) and > 20.6 µM (inactive). Also, the activity, negative = inhibition in assay [5] (at 17.2 µM (top of the series)) was -2.06% (inactive).

Consider `Nc1nc(Cl)nc2c1ncn2[C@@H]1O[C@H](CO)[C@@H](O)[C@H]1O`, for which the activity change, negative = inhibition in assay [2] (at 17.2 µM (top of the series)) is 0.568% (inactive); in assay [4] (setting [16]), 22.4% [at 17.2 µM] (inactive). The activity, negative = inhibition in assay [5] (at 17.2 µM (top of the series)) was 24.3% (inactive). For the same compound, the Potency in [6] is > 20.6 µM (inactive).

With `COc1cc(OC)c(/C=C2/C(=O)Nc3ccccc32)c(OC)c1`, the values for the activity change, negative = inhibition in [2] (at 38 µM (top of the series)) and in assay [4] (setting [16]) were -28.2% (inactive) and -8.19% (inactive), respectively. Moreover, the Potency in [3] was 0.501 µM (active); in assay [6] it was > 46 µM (inactive). In [8], the Potency entry is “inactive”. In assay [9], the compound was classed as inactive.

Take `COc1cc(/C=C/C(=O)CC(=O)/C=C/c2ccc(O)c(OC)c2)ccc1O`: the activity change, negative = inhibition in assay [2] (at 17.2 µM (top of the series)) is 22.5% (inactive). Further, the Potency in [10] is 28.2 µM (active); in assay [11] it was 42.7 µM (active); in [12], 45.2 µM (active); in [13], 22.9 µM (active); in assay [14], 31.6 µM (active). Also, the activity, negative = inhibition in assay [5] (at 17.2 µM (top of the series)) was -22.7% (inactive). In addition, the Potency result in [8] and in assay [15] was “inactive” throughout.
